We go through 20 compounds from PubChem BioAssay (EPA / NIEHS).

The source made the active and inactive calls. Rule for the calls: active = hit-call score of the fitted dose curve at least 0.9, where 1 is the maximum; inactive = score below 0.9.

This experiment is described as follows: CCTE_Harrill_HTTr_Viability_MCF7: CCTE's 6-hour Cell Viability Assessment for the High-Throughput Transcriptomics (HTTr) Platform, in MCF-7 cells cultured in DMEM + 10% fetal bovine serum, Harrill Lab (AID 2284010). In outline:
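Read-out is propidium iodide gain of signal by high-content imaging, reflecting membrane integrity loss. Measurements are taken 6 h after dosing, eight concentrations per chemical, with DMSO serving as baseline for bidirectional curve fitting.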
For the compound `COC(=O)c1ccc(O)cc1`, the outcome was inactive.
With `Cc1ccc(C)c(C)c1`, the result was inactive.
Next, `Cc1nc(C)nc(N2C[C@@H](C)N(c3ccnc([C@@H](C)O)n3)[C@@H](C)C2)n1`: “inactive”; `OC[C@@H](O)[C@@H](O)[C@H](O)[C@H](O)CO`: “inactive”.
Next, `Oc1ccc2ccccc2c1N=Nc1ccccc1`: “inactive”; `Cc1oc(-c2ccccc2)nc1CCOc1cccc2c1ccn2CCC(=O)O`: “inactive”.
Under `CC(=O)OCCOCCOCCOC(C)=O` stands “inactive”; under `COc1cc(-c2nc(NC(=O)c3cc4cc(C)cc(C)c4n3CC(=O)O)sc2CCC2CCCCC2)c(OC)cc1Cl`, “inactive”; under `CCCCN(CCCC)CCCC`, “inactive”.
For `Cc1cccc(Nc2cc(Cl)nc(SCC(=O)O)n2)c1C`, the outcome was inactive.
Next, `CCCCCCCCCCCCCCCC`: “inactive”; `O=C(N[C@@H](Cc1ccccc1)[C@@H](O)C(=O)N1C[C@@H](O)[C@@H](O)C1)c1cc2cc(Cl)ccc2[nH]1`: “inactive”.
Under `CCCCCCCCCCCC(=O)OC` stands “inactive”; under `CCCCCCCCCCC`, “inactive”; under `Cc1cc(NC(=O)C(=O)O)cc(C)c1Oc1ccc(O)c2c1CCC2`, “inactive”.
For the compound `CCc1c(C(=O)NN2CCCCC2)nn(-c2ccc(Cl)cc2Cl)c1-c1ccc(Br)cc1`, the outcome was inactive.
Next, `COCCOC[C@H](CC1(C(=O)NC2CCC(C(=O)O)CC2)CCCC1)C(=O)Oc1ccc2c(c1)CCC2` (stereo not given in full): “inactive”; `O=C(O)Cc1ccccc1Nc1c(Cl)cccc1Cl`: “inactive”; `C1CCC(SSC2CCCCC2)CC1`: “inactive”.
Next, `Cc1nc(-c2ccc3c(c2)CCN(CCC2CCC(NC(=O)/C=C/c4ccc(F)cc4)CC2)CC3)no1` (stereo not given): “inactive”.
